Drawing on the supplement of paper PMC4709259, this text covers mean cell size and cell count for eight molecules.

Where a name gives a salt, the structure may show the parent alone. ± gives the standard deviation.

Test [1] relates to Jurkat. The experiment in a line: mean cell size (FSC-A) relative to DMSO control (fraction of control); higher = larger cells. The note with it: 48 h. In a few lines: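 Jurkat cells seeded at 600 cells/µl were incubated 1 h, then exposed for 48h to the Enzo Screen-Well FDA Approved Drug Library v2.0 at 25µM in 0.9% (v/v) final DMSO. Drugs that cut counts below 20% of controls were diluted 10-fold and retested, down to 25nM. Cell count and mean cell size (forward scatter area) were read on an Accuri C6 flow cytometer, relative to solvent-only controls. Plates held 6-12 controls; values are means of 3 biological replicates.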

The subject of test [2] is Jurkat. The experiment in a line: cell count relative to DMSO control (fraction of control); higher = more cells (less growth inhibition). As to conditions: 48 h.

Molecule `C[C@H]1C[C@H]2[C@@H]3CCC4=CC(=O)C=C[C@]4(C)[C@@]3(F)[C@@H](O)C[C@]2(C)[C@@]1(O)C(=O)CO` [Betamethasone] (concentration: 25 µM) had a mean cell size in the test with Jurkat [1] of 0.914 ± 0.018. In addition, the cell count with Jurkat [2] was determined as 0.764 ± 0.084.

Take `N[C@@H](C(=O)N[C@@H]1C(=O)N2C(C(=O)O)=C(Cl)CS[C@H]12)c1ccccc1` [Cefaclor] (concentration: 25 µM): the mean cell size in the test with Jurkat [1] is 0.916 ± 0.015. For the same molecule, the cell count in the test on Jurkat [2] came to 1.03 ± 0.097.

Molecule `Nc1ccn([C@H]2CC[C@@H](CO)O2)c(=O)n1` [Zalcitabine (2',3'-Dideoxycytidine)] (concentration: 25 µM) displayed a mean cell size in the test with Jurkat [1] of 1.31 ± 0.061. The molecule also returned a cell count in the test with Jurkat [2] of 0.336 ± 0.073.

`COC(=O)[C@H]1[C@H]2C[C@@H]3c4[nH]c5cc(OC)ccc5c4CCN3C[C@H]2C[C@@H](OC(=O)c2cc(OC)c(OC)c(OC)c2)[C@@H]1OC` [Reserpine] (concentration: 25 µM) came in with a mean cell size in the test on Jurkat [1] of 0.988 ± 0.025. In the test on Jurkat [2], the cell count was found to be 0.616 ± 0.098.

In the case of `COc1cc([C@@H]2c3cc4c(cc3[C@@H](O[C@@H]3O[C@@H]5CO[C@@H](c6cccs6)O[C@H]5[C@H](O)[C@H]3O)[C@H]3COC(=O)[C@H]23)OCO4)cc(OC)c1O` [Teniposide] (concentration: 25 nM), in the test with Jurkat [1], the mean cell size was determined as 1.25 ± 0.033. The cell count in the test with Jurkat [2] was 0.478 ± 0.044.

`CN(C)C(=N)NC(=N)N` [Metformin·HCl] (concentration: 25 µM): the mean cell size with Jurkat [1] was found to be 0.954 ± 0.067. Besides, the cell count in the test on Jurkat [2] came to 0.66 ± 0.18.

In the test on Jurkat [1], `CN(C)CCCC1(c2ccc(F)cc2)OCc2cc(C#N)ccc21` (stereo unspecified) [Citalopram·HBr] (concentration: 25 µM) had a mean cell size of 0.951 ± 0.031. The cell count in the test on Jurkat [2] stood at 1.15 ± 0.039.

Regarding `CCCc1nn(C)c2c(=O)[nH]c(-c3cc(S(=O)(=O)N4CCN(C)CC4)ccc3OCC)nc12` [Sildenafil Citrate] (concentration: 25 µM), in the test with Jurkat [1], the mean cell size came out at 1.02 ± 0.055. The same molecule displayed a cell count in the test with Jurkat [2] of 0.719 ± 0.22.
